Compound activity deposited in PubChem BioAssay by Paczesny and Yang Labs, IUPUI and University of Michigan.
Many of the other results were omitted from the sample, so hits are more common in it than they were.
ST2 inh = blocks human ST2 binding to IL-33; inhibition, % for hits at 17 µM; AID 1259354; AlphaLISA ST2-Fc/biotin-IL-33 interaction, 1 h; Q01638; actives 2.3% (n = 78,000); in the data active means inhibition above about 30%
Target sequence (Q01638 whole entry, looked up): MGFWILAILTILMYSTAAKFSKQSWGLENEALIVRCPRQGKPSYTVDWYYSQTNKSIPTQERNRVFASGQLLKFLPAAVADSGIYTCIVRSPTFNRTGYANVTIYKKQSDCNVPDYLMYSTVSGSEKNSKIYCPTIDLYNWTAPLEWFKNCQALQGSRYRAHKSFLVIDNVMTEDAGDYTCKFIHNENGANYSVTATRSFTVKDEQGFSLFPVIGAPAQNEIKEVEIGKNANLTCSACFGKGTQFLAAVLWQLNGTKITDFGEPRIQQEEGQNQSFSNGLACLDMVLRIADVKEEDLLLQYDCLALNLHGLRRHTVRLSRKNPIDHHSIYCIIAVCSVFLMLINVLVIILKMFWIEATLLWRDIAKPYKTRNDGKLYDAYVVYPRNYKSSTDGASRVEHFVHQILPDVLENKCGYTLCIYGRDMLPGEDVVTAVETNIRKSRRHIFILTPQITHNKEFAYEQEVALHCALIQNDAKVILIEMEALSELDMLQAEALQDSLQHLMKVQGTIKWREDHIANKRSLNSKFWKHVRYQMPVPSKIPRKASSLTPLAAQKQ
* marks the source's active call; other numbers are inactive results; i = inactive.

SMILES	ST2 inh
O=C(NCCC1=CCCCC1)C1CCC(=O)N(Cc2ccccn2)C1 (configuration not stated)	i
CCOc1cccc2c1OC1(C)CC2C(C(=O)c2ccccc2)C(=O)N1 (configuration not stated)	i
CC(C)N1CCC[C@H]1c1nc(-c2ccc(-n3ccnc3)nc2)no1	35%*
CC(C)NC(=O)Cn1c(=O)n(CC2CCC(C(=O)NCc3ccccc3)CC2)c(=O)c2sccc21 (configuration not stated)	i
COc1ccc(Cl)cc1N1C(=O)c2c(C)nc3ccccc3c2C1=O	31%*
Cc1ccc(OCC(=O)N2CCN(c3ccccc3)CC2)cc1	i
CCOC(=O)c1c(NC(=O)c2ccc(N(C)C)cc2)sc2c1CCC2	i
CN(CC1CCN(CCc2ccc(F)cc2)CC1)C(=O)c1cc2ccccc2oc1=O	i
Cc1cccc(NS(=O)(=O)c2c(C)[nH]c(=O)[nH]c2=O)c1C	i
CCC(C)(C)C(=O)Nc1ccc(S(=O)(=O)Nc2nccc(C)n2)cc1	i
O=C(NCc1ccccc1Cl)N1CCOCC1	i
O=C(NCc1cccnc1)[C@H](CSCc1ccccc1)N1Cc2ccccc2C1=O	i
CCOC(=O)C1(CCOc2ccccc2)CCCN(C(=O)c2ccc(OC)o2)C1 (configuration not stated)	i
C/C(=C\c1ccccc1)c1nc2ccc([N+](=O)[O-])cc2[nH]1	i
N/C(=N/OC(=O)c1ccccc1[N+](=O)[O-])c1ccccn1	i
CC(=O)N1CCc2cc(N=Cc3cccc([N+](=O)[O-])c3O)ccc21	i
CCC(C)NC(=O)C1CC(=O)N(c2ccc(F)cc2)C1 (configuration not stated)	33%*
Cc1ccc(N2C(=O)CSC2c2ccc(F)cc2)cc1Cl (configuration not stated)	i
CC(C)CCn1nc(C(=O)N2CCOCC2)c2c1CCN(Cc1ccc(Oc3ncccn3)cc1)C2	i
CCSC[C@H](N)C(=O)NCc1cnn2ccccc12	i
O=C(NC1CCCCCCC1)c1cc(=O)[nH]c2ccc(S(=O)(=O)N3CCCCCC3)cc12	i
Cc1cccn2c(=O)c3cc(C(=O)Nc4ccccc4F)sc3nc12	35%*
COc1ccc(-c2nc3cnccn3c2Nc2ccccc2)cc1	i
CCN(CC)C1CCN(C(=O)CN2Cc3cc(Cl)ccc3OC(C)C2)C1 (configuration not stated)	i
N#Cc1c(-c2ccccc2)c(C#N)c2nc3ccccc3n2c1N	32%*
SMILES	ST2 inh
O=C(Nc1ccccc1[N+](=O)[O-])C1=C(O)CCn2c1nc1ccccc12	34%*
CCn1cc(C(=O)N2CCCCC2)c(=O)c2cc(S(=O)(=O)N3CCc4ccccc4C3)ccc21	i
COc1ccccc1Nc1nc(-c2ccc(F)cc2)cs1	i
CC1=CC(C)(C)N(C(=O)CN2C(=O)c3cccc([N+](=O)[O-])c3C2=O)c2ccccc21	32%*
Cc1cc(N2CCCCC2)nc2ccc(NC(=O)CCC(=O)N3CCCC(C)C3)cc12 (configuration not stated)	i
N#C/C(=C/c1ccc(Br)cc1)c1nc(-c2cccs2)cs1	40%*
CC(C)c1cc(C(=O)N2CCC(Cc3cccc(C(N)=O)c3)C2)on1 (configuration not stated)	i
O=C1CCC(CCC(=O)N2CCC(c3ccccc3Cl)C2)(Cc2cccs2)N1 (configuration not stated)	i
O=C(Nc1c(C(=O)O)oc2ccccc12)c1ccccc1	i
COc1ccc(NS(=O)(=O)c2ccc(NC(=O)Nc3ccc(Cl)cc3)cc2)cc1	i
O=C(Nc1ccc(Br)cc1)c1cccc(S(=O)(=O)Nc2ccccn2)c1	42%*
Cc1nc(CCNC2CCC3(CCNCC3)CC2)nc2c1CCCC2	i
CCOc1ccc(Br)cc1/C=C1\NC(=O)N(Cc2ccc(Cl)cc2)C1=O	i
CCc1ccccc1NC(=O)CSc1nnc(-c2ccncc2)n1-c1ccccc1	i
CCOC(=O)C1=C(C)N=C2SCC(=O)N2C1c1cccc(Br)c1 (configuration not stated)	i
CCOc1ccc(C2Nc3ccccc3NC3=C2C(=O)CC(C)(C)C3)cc1OC(C)=O (configuration not stated)	i
CC(C)CCNC(=O)c1ccc(Br)o1	i
CC(=O)Cc1nsc(Nc2ccc(C)c(Cl)c2)n1	i
NC(=O)c1ccc(C(=O)c2ccc([N+](=O)[O-])cc2)cc1	i
COc1ccc(CCNC(=O)c2ccc(Cn3c(=O)[nH]c4ccsc4c3=O)cc2)cc1OC	i
c1ccc(CCn2c3ccccc3c3nnc(SCCN4CCOCC4)nc32)cc1	i
CCCCC(=O)Nc1cccc(OCc2cc(=O)n3ccc(C)cc3n2)c1	i
CC(=O)n1cc(C(C[N+](=O)[O-])SCc2ccccc2)c2ccccc21 (configuration not stated)	41%*
O=[N+]([O-])c1ccc(-c2cn3cc(Br)ccc3n2)cc1	31%*
O=C1NC(=O)/C(=C\c2ccc(-c3cccc(C(=O)O)c3)o2)S1	i
SMILES	ST2 inh
COc1ccc(NC(=O)c2oc3ccccc3c2NC(=O)C(C)C)c(OC)c1	i
Cc1ccc(NC(=O)Cn2c3ccccc3c(=O)c3ccccc32)cc1F	i
CCc1cccc(OCCCCN2CCCCC2)c1	i
O=C(NCCCN1CCCC1)c1cccn1-c1nnc(N2CCCCC2)s1	i
O=C(Nc1nc(-c2ccccn2)cs1)c1ccc(S(=O)(=O)N2CCOCC2)cc1	i
Cc1nc2c(c(=O)n1C)CCN(C(=O)C1CCOC(C)(C)C1)CC2 (configuration not stated)	31%*
Cc1ccccc1Nc1sc(C(=O)c2ccccc2)c(N)c1C#N	i
O=C1CC(Nc2ccc(N3CCOCC3)cc2)C(=O)N1c1ccc2c(c1)OCO2 (configuration not stated)	55%*
Cc1ccccc1-n1cc(-c2ccnc(NC3CCNCC3)n2)cn1	i
O=C1NC(=O)c2cc(Nc3ccccc3)c(Nc3ccccc3)cc21	i
COc1ccc(C(=O)N2CCC(C(=O)NCc3ccccc3Cl)CC2)cc1	i
CN1CCN(C(=O)CN2C(=O)S/C(=C/c3ccccc3)C2=O)CC1	i
CCCC(O)=C1C(=O)CC(C)(C)CC1=NCCc1ccccc1	i
O=C(NCc1ccc2c(c1)OCCCO2)C1CCCN(Cc2ccco2)C1 (configuration not stated)	i
COc1cc(/C=C(\C#N)c2nc3ccccc3s2)cc(OC)c1OC	34%*
O=C(Nc1ccc(-c2nc3ccccc3s2)cc1)C(F)(F)F	i
COC(=O)c1ccc(N2C(=O)CSC2c2ccc(Cl)c(Cl)c2)cc1 (configuration not stated)	i
CCn1c(CC2CCN(Cc3ccc4onc(C)c4c3)CC2)nn(C)c1=O	i
CCOc1cc(C(=O)NCc2cccs2)cc(OCC)c1OCC	i
CC1=NN(c2ccccc2)C(=O)/C1=C\c1ccc(OCc2ccccc2)cc1	32%*
CC(C)NC(=O)c1cccn2c(=O)c3c4c(sc3nc12)CCCC4	i
CCOc1cc(/C=C2/NC(=O)NC2=O)c(Br)cc1O	i
CN1CC2(CCCN(Cc3nnc(-c4ccco4)o3)CC2)OC1=O (configuration not stated)	i
O=C(CSC1=Nc2ccccc2C2=NC(c3ccccc3)C(=O)N12)Nc1cccc(Cl)c1 (configuration not stated)	i
